The other results are listed elsewhere or left out. Unmarked numbers belong to inactive results. The source made the active and inactive calls.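 How the source made its calls: active means cytotoxicity above 50% in each of four replicates; inactive means the rest.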
Test: viability loss in mouse AML12 liver cells – cell-based, single concentration, cytotoxicity control for hepatic lipid droplet formation project, confirmation (AID 463219);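 further: compound exposure lasted overnight at 37 °C before the ATP read; 0% = DMSO-treated cells and 100% = wells with no cells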
Settings: AML12 mouse hepatocyte viability, ATP luminescence; at 50 µM; hits give high values; cells loaded with 100 µM oleic acid

## O=C1Nc2ccc(Br)cc2/C1=N/N=C/C1=C(N2CCOCC2)C(=C\c2ccccc2)/CC1
  cytotoxicity: -0.325%

## Cc1cc(NC(=O)CSc2nc(C(C)C)nc3sc4c(c23)CCC(C)C4)no1 (stereo not drawn)
  cytotoxicity: 10.1%

## COc1ccc(/C=C(\NC(=O)c2ccc(OCC(C)C)cc2)C(=O)OCc2ccco2)cc1
  cytotoxicity: 7.73%

## Cc1cc(C(=O)NC2CCCc3c2cnn3-c2cccc(C)c2C)c(C)o1 (stereo not drawn)
  cytotoxicity: 14.5%

## COc1cccc(/C=C(/CC(=O)Nc2ccc(N3CCOCC3)cc2)c2nc3ccccc3s2)c1
  cytotoxicity: 9.53%

## COc1ccc(C(C(=O)NC(C)(C)C)N(Cc2ccc(F)cc2)C(=O)CCC(=O)Nc2cc(C)on2)cc1 (stereo not drawn)
  cytotoxicity: 10.5%

## CCOc1ccc(CCNC(=O)Nc2ccccc2)cc1OCC
  cytotoxicity: 12.3%

## COc1ccc(Cl)cc1NC(=O)CN(C)C(=O)CCCc1c[nH]c2ccccc12
  cytotoxicity: 22.5%

## CCOc1ccc(CCNC(=O)CCc2nnc3ccc(N4CCCC4)nn23)cc1OCC
  cytotoxicity: 2.1%

## Cc1ccc(N2C(=O)C(NC(=O)c3c(F)cccc3F)(C(F)(F)F)C3=C2CC(C)(C)CC3=O)cc1 (stereo not drawn)
  cytotoxicity: 13.2%

## Cn1c(=O)[nH]c(=O)c2c1nc(N1CCN(C(c3ccccc3)c3ccccc3)CC1)n2CCO
  cytotoxicity: 77.5% (active)

## CCCc1ccc(-c2csc(NC(=O)Cc3cccs3)n2)cc1
  cytotoxicity: 14%

## CCCN(CCC)c1ccc(C(O)c2nnc(-c3ccccc3)o2)cc1 (stereo not drawn)
  cytotoxicity: 6.65%
